We go through 32 compounds from the supplement of paper PMC10811239.

The subject of one assay is LEGO organoid PTCC (PTEN-/-; TP53-/-; CDKN2A-/-; CDKN2B-/-). In words: bioluminescence (viable cell) signal fold change after vs before treatment, normalised to DMSO (ratio); higher = more tumour cell growth / less inhibition. Particulars: 10 µM; treatment time 6 days. How it is done: (§1)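 Luc2-labelled iPSC-derived glioblastoma-like organoids (LEGOs, genotypes PT = PTEN-/-;TP53-/-, PTCC = plus CDKN2A/B-/-, PTN = plus NF1-/-) were treated with 10 uM drug for 6 days (applied every other day) at 37 C. Bioluminescence imaging was done before treatment and 2 days after the last dose. BLI signals were normalised to the DMSO control on the same day and then to the pre-treatment signal (N=3).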
On to `C#Cc1cccc(Nc2ncnc3cc(OCCOC)c(OCCOC)cc23)c1` [Erlotinib], for which the bioluminescence came to 4.27.

As for `Cl.O=c1n(CCCN2CCN(c3cccc(Cl)c3)CC2)nc2ccccn12` [Trazodone hydrochloride], the bioluminescence came out at 2.62.

As to `COC(=O)C1=C(C)NC(C)=C(C(=O)OCCN(C)Cc2ccccc2)C1c1cccc([N+](=O)[O-])c1.Cl` (configuration not stated) [Nicardipine hydrochloride], the bioluminescence came to 1.19.

Turning to `CO[C@@H]1[C@H](N(C)C(=O)c2ccccc2)C[C@H]2O[C@]1(C)n1c3ccccc3c3c4c(c5c6ccccc6n2c5c31)C(=O)NC4` [Midostaurin], the bioluminescence turned out to be 1.65.

In the case of `Nc1nnc(-c2cccc(Cl)c2Cl)c(N)n1` [Lamotrigine], the bioluminescence stood at 2.24.

For the compound `Cc1cnc(NC(=O)C2=C(O)c3ccccc3S(=O)(=O)N2C)s1` [Meloxicam], the bioluminescence came out at 1.15.

On to `C[C@H](C(=O)O)c1cccc(C(=O)c2ccccc2)c1` [(S)-(+)-Ketoprofen], for which the bioluminescence was found to be 1.1.

With `Nc1[nH]c(=O)ncc1F` [Fluorocytosine], the bioluminescence amounted to 1.01.

The test system of another assay is LEGO organoid PTN (PTEN-/-; TP53-/-; NF1-/-). The assay is described as above. Particulars: 10 µM; treatment time 6 days. How it is done: as §1
For `Cl.CNCC\C=C1\c2ccccc2CCc2ccccc12` [Nortriptyline hydrochloride], the bioluminescence is 0.835.

With `Cl.Cl.OCCOCCN1CCN(C(c2ccccc2)c2ccc(Cl)cc2)CC1` (configuration not stated) [Hydroxyzine dihydrochloride], the bioluminescence came to 2.31.

Turning to `FC(F)(F)c1ccc(CNc2ccc(Cc3c[nH]c4ncc(Cl)cc34)cn2)cn1` [Pexidartinib], the bioluminescence came out at 0.351.

Regarding `O=C(c1cc(Cc2n[nH]c(=O)c3ccccc23)ccc1F)N1CCN(C(=O)C2CC2)CC1` [Olaparib], the bioluminescence was 0.865.

With `CC(C(=O)O)c1cccc(C(=O)c2ccccc2)c1` (configuration not stated) [Ketoprofen], the bioluminescence worked out at 1.02.

For `COc1ccc(CNc2nc(N3CCC[C@H]3CO)ncc2C(=O)NCc2ncccn2)cc1Cl` [Avanafil], the bioluminescence was 1.11.

In the case of `C[C@@H]1CCN(C(=O)CC#N)C[C@@H]1N(C)c1ncnc2[nH]ccc12` [Tofacitinib], the bioluminescence is 1.19.

Consider `NS(=O)(=O)Cc1noc2ccccc12` [Zonisamide], for which the bioluminescence amounted to 1.19.

`CCc1c2c(nc3ccc(OC(=O)N4CCC(N5CCCCC5)CC4)cc13)-c1cc3c(c(=O)n1C2)COC(=O)[C@]3(O)CC` [Irinotecan]: the bioluminescence stood at 0.884.

Turning to `CCCC(CCC)C(=O)O` [Valproic Acid], the bioluminescence came to 0.834.

On to `CS(=O)(=O)OCCCCOS(C)(=O)=O` [Busulfan], for which the bioluminescence amounted to 2.3.

Regarding `CSc1ccc2c(c1)N(CCC1CCCCN1C)c1ccccc1S2.Cl` (configuration not stated) [Thioridazine hydrochloride], the bioluminescence was determined as 1.56.

Regarding `Clc1ccc2c(c1)C(N1CCNCC1)=Nc1ccccc1O2` [Amoxapine], the bioluminescence amounted to 0.981.

Turning to `CO[C@H]1/C=C/O[C@@]2(C)Oc3c(C)c(O)c4c(O)c(c(/C=N/N5CCN(C6CCCC6)CC5)c(O)c4c3C2=O)NC(=O)/C(C)=C\C=C\[C@H](C)[C@H](O)[C@@H](C)[C@@H](O)[C@@H](C)[C@H](OC(C)=O)[C@@H]1C` [Rifapentine], the bioluminescence worked out at 1.39.

For the compound `CC(C)Cc1ccc(C(C)C(=O)O)cc1` (configuration not stated) [Ibuprofen], the bioluminescence was 1.57.

As for `CC[C@@]1(O)C(=O)OCc2c1cc1n(c2=O)Cc2cc3c(CN(C)C)c(O)ccc3nc2-1.Cl` [Topotecan hydrochloride], the bioluminescence was determined as 0.171.

With `CC(=O)OCC(=O)[C@@]1(O)CC[C@H]2[C@@H]3CCC4=CC(=O)C=C[C@]4(C)[C@H]3[C@@H](O)C[C@@]21C` [Prednisolone-21-acetate], the bioluminescence is 0.956.

With `CC[C@H](C)C(=O)O[C@H]1C[C@@H](C)C=C2C=C[C@H](C)[C@H](CC[C@@H]3C[C@@H](O)CC(=O)O3)[C@H]21` [Lovastatin], the bioluminescence came out at 0.3.

Regarding `Cl.O.O=C1Cc2cc(CCN3CCN(c4nsc5ccccc45)CC3)c(Cl)cc2N1` [Ziprasidone hydrochloride monohydrate], the bioluminescence was 0.716.

Take `CNC(=O)c1cc(Oc2ccc(NC(=O)Nc3ccc(Cl)c(C(F)(F)F)c3)cc2)ccn1.Cc1ccc(S(=O)(=O)O)cc1` [Sorafenib tosylate]: the bioluminescence came out at 0.504.

As for `COc1cc2ncnc(Nc3ccc(F)c(Cl)c3)c2cc1OCCCN1CCOCC1` [Gefitinib], the bioluminescence is 2.43.

For `Cc1nc2n(c(=O)c1CCN1CCC(c3noc4cc(F)ccc34)CC1)CCCC2O` (configuration not stated) [Paliperidone], the bioluminescence turned out to be 0.593.

For the compound `Cl.N=C1CCCN1Cc1[nH]c(=O)[nH]c(=O)c1Cl` [Tipiracil hydrochloride], the bioluminescence stood at 0.848.

As for `CCCCCCCCCCC[C@@H](C[C@@H]1OC(=O)[C@H]1CCCCCC)OC(=O)[C@H](CC(C)C)NC=O` [Orlistat], the bioluminescence was 1.32.
